The text below walks through data of the supplement of paper PMC11732987, “Enantioselective OTUD7B fragment discovery through chemoproteomics screening and high-throughput optimisation” (Communications Chemistry, 2025).

Values without a mark were called inactive.

Holding throughout (test): log2 ratio of Biotin-Ahx-Ub-VS probe labelling (fragment/DMSO); higher = less target engagement (more negative = stronger competition), active = hit call of the paper (q ≤ 0.05, log2 ratio ≤ -1)
What all share (settings): compound concentration: 200 uM; treatment time: 3 h

For one assay, the target named is T1, ALG13 (UniProt Q9NP73).
T1 sequence (whole entry): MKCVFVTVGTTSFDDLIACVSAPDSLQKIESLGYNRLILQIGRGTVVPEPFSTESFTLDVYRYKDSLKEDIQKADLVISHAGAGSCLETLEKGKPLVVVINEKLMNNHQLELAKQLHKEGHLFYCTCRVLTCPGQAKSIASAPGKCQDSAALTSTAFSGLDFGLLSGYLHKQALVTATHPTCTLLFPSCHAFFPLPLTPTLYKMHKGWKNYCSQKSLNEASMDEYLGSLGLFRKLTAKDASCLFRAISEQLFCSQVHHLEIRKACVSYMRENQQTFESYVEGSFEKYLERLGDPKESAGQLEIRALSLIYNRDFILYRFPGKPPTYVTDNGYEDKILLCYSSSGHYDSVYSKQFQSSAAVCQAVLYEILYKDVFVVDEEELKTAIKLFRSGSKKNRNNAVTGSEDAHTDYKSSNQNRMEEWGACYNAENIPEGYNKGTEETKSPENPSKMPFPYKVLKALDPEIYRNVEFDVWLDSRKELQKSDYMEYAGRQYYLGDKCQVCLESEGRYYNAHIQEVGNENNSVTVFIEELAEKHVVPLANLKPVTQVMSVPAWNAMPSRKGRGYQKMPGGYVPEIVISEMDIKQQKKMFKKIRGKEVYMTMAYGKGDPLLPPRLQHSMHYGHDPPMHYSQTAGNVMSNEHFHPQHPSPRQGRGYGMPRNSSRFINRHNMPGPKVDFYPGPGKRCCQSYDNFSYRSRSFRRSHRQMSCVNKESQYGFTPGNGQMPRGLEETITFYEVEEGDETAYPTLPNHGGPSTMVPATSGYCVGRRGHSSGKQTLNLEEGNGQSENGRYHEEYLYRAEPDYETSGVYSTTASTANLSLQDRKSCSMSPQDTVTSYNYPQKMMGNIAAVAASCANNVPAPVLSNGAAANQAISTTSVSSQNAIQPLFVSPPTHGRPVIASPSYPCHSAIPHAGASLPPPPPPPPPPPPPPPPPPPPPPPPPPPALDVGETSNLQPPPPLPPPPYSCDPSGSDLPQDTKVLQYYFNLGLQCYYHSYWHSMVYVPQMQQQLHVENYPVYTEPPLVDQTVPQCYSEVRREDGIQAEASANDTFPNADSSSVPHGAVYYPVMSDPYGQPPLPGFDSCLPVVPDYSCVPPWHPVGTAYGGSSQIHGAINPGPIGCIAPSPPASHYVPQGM
In a few lines: (§1)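 HEK293T lysate (495 µg per sample, in Tris/CHAPS/IGEPAL buffer with protease inhibitors) was treated in triplicate with fragment at 200 µM or with DMSO for 3 h. It was then treated with Biotin-Ahx-Ub-VS (0.5 µM final) for 1 h. Labelled DUBs were NeutrAvidin-enriched, digested with LysC and trypsin, and run by diaPASEF LC-MS/MS. Spectronaut label-free quantities were global-median-normalised. Values are average log2 ratios fragment/DMSO by unpaired t-test, using proteins with ≥2 unique peptides.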

The target of a further assay is ATXN3 (UniProt P54252). In a few lines: as §1
The target in a further assay is T2, BAP1 (UniProt Q92560).
T2 sequence (whole entry): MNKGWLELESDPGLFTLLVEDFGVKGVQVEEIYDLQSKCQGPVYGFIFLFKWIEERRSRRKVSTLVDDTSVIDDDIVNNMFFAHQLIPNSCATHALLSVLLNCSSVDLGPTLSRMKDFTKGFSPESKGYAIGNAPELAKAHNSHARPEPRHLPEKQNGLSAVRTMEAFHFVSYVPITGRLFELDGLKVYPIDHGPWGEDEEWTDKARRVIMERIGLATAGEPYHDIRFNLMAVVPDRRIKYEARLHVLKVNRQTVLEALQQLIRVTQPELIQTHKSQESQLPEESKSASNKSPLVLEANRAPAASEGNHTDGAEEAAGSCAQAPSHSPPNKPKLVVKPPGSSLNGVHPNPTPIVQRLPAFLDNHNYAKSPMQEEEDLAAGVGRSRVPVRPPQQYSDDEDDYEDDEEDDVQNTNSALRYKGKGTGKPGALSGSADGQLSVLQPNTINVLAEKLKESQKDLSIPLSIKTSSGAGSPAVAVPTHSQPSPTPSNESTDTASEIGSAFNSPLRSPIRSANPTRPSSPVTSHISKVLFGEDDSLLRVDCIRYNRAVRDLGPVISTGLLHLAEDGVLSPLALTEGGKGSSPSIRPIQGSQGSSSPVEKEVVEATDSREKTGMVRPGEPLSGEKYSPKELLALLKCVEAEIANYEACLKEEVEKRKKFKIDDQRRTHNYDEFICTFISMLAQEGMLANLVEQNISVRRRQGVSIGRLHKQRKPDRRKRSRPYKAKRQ
The essentials:
as §1

A further assay concerns the target EIF3F (UniProt O00303). The essentials:
as §1

The next assay concerns the target EIF3H (UniProt O15372). In a few lines: as §1
The next assay concerns the target T3, FAM105A (UniProt Q9NUU6).
T3 sequence (whole entry): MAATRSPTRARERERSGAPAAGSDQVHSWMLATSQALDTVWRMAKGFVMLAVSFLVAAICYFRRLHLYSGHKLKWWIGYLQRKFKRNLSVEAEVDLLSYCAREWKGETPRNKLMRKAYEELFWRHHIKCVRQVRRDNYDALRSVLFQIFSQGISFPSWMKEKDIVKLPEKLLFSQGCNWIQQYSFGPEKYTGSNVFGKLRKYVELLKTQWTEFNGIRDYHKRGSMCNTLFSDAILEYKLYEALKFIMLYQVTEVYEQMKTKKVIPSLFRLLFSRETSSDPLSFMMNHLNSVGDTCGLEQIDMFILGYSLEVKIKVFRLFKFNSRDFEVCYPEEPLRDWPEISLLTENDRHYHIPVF
In a few lines:
as §1

The target in a further assay is OTUB1 (UniProt Q96FW1). The essentials: as §1
The target of a further assay is T4, OTUD4 (UniProt Q01804).
T4 sequence (whole entry): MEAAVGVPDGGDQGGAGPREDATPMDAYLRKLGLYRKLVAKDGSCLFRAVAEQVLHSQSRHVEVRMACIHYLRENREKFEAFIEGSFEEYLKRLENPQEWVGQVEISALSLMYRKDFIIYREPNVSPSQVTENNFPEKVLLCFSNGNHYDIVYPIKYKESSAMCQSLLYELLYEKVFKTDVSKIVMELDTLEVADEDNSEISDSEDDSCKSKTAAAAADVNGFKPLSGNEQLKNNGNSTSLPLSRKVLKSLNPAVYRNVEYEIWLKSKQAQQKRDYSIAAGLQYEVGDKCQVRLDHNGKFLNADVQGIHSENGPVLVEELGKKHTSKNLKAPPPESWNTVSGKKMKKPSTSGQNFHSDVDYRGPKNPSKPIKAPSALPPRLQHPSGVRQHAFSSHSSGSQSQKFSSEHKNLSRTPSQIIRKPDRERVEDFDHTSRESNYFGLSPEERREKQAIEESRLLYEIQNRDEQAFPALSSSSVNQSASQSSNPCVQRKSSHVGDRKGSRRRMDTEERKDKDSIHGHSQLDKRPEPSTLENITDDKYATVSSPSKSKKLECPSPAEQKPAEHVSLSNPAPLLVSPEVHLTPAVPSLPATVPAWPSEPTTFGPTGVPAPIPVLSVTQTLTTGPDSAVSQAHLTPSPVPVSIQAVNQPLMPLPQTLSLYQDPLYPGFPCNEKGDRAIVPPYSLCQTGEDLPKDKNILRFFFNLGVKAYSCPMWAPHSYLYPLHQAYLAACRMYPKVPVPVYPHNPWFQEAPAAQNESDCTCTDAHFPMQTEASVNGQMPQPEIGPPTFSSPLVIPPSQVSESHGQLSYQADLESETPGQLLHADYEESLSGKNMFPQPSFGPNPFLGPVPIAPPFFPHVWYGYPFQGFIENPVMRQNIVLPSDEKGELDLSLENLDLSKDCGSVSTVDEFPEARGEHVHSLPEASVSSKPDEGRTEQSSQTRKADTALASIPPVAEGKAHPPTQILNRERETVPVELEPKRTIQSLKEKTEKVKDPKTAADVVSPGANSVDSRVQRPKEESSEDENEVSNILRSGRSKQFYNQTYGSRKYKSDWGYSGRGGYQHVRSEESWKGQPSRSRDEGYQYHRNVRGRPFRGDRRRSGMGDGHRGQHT
In a few lines:
as §1

The target of a further assay is T5, OTUD5 (UniProt Q96G74).
T5 sequence (whole entry): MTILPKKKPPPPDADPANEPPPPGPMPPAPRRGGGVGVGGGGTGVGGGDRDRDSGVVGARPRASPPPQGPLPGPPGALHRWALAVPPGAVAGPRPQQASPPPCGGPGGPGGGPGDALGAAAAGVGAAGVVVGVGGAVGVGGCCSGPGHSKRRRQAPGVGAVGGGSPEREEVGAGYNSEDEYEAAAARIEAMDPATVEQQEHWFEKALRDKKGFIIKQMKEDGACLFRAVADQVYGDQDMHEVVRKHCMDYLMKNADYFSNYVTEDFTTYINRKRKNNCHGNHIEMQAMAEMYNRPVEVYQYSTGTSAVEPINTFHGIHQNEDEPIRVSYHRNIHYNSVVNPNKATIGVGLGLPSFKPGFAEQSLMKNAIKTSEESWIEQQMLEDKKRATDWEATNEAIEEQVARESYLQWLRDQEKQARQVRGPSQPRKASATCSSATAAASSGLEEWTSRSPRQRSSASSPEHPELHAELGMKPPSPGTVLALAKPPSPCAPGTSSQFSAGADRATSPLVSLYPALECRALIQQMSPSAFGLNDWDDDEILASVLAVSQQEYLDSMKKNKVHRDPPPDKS
In a few lines:
as §1

Sequence of OTUB1 (Q96FW1 whole entry): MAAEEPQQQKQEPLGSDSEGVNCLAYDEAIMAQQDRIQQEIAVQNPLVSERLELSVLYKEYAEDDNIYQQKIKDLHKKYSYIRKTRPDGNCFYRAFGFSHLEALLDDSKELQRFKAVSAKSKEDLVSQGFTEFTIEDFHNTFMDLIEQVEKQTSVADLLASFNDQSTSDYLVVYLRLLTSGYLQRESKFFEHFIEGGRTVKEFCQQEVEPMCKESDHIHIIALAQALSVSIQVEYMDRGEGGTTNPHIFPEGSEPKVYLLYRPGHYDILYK
Sequence of EIF3F (O00303 whole entry): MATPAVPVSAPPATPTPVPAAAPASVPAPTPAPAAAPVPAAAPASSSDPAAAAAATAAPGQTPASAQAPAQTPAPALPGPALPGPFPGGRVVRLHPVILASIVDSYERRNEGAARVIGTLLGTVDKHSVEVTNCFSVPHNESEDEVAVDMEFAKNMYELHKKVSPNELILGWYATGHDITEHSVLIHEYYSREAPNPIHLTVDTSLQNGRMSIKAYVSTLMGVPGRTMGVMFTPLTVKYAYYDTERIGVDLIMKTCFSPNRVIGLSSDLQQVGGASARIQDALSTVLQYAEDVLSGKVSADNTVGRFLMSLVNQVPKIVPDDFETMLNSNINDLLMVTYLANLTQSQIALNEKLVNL
Sequence of EIF3H (O15372 whole entry): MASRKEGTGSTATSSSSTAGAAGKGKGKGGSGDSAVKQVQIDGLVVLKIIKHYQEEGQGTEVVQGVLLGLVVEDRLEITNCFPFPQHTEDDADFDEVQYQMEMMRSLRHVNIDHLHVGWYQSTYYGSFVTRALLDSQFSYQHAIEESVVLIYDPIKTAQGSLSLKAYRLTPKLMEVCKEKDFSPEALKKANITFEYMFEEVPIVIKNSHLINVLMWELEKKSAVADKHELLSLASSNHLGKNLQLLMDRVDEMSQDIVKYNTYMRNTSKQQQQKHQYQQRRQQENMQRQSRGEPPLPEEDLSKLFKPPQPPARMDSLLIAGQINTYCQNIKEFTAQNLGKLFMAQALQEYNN
Sequence of ATXN3 (P54252 whole entry): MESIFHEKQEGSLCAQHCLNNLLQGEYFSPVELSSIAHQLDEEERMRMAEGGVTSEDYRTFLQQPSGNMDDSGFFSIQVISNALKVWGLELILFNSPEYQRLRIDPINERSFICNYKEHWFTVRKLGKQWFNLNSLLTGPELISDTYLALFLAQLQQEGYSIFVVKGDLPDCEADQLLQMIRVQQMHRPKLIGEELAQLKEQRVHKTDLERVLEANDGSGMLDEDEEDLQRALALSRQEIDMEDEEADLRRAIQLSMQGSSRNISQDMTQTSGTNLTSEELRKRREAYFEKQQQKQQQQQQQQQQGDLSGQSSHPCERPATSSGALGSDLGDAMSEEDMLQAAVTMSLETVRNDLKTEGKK

Turning to `Cc1nc(CN2CCCN(C(=O)CCl)CC2)no1.Cl`, the “log2 ratio of Biotin-Ahx-Ub-VS probe labelling” value (“log2 ratio” below) with ALG13 was -0.458; with ATXN3, 0.224; with BAP1 it was 0.234; with EIF3F, -0.233; with EIF3H, 0.122; with FAM105A it was -0.14. For the same molecule, the “log2 ratio” value with OTUB1 is 0.0104; with OTUD4, 0.243; with OTUD5 it was -0.0201.

Consider `Cc1ccc(C)c(NC(=O)CCl)c1`, for which the “log2 ratio” value is 0.0947 with ALG13; -0.548 in the assay with ATXN3; -3.51 (active) in the assay with BAP1; -0.246 in the assay with EIF3F; 0.0185 with EIF3H; -0.0979 in the assay with FAM105A. For the same molecule, the “log2 ratio” value with OTUB1 is -0.23; with OTUD4, -0.598; with OTUD5, -0.833.

In the case of `Cc1ccc(N2CCC(NC(=O)CCl)C2=O)cc1` (stereo not drawn), the “log2 ratio” value was -0.511 with ALG13; -0.0941 in the assay with ATXN3; -2.46 (active) with BAP1; 0.043 in the assay with EIF3F; -0.278 with EIF3H; 0.0934 with FAM105A. Moreover, the “log2 ratio” value is 0.0513 with OTUB1, 0.0319 with OTUD4 and 0.0904 with OTUD5.

As for `O=C(CCl)NCCc1cccc2ccccc12`, the “log2 ratio” value with ALG13 was -0.35; with ATXN3 it was 0.214; with BAP1 it was -1.22 (active); in the assay with EIF3F it was 0.273; with EIF3H it was 0.236; with FAM105A it was 0.159. Besides, the “log2 ratio” value with OTUB1 was 0.162; in the assay with OTUD4, 0.0626; in the assay with OTUD5, 0.0474.

For the molecule `Cc1nc(CC2CCN(C(=O)CCl)CC2)no1`, the “log2 ratio” value was -0.358 in the assay with ALG13; -1.02 (active) with ATXN3; -1.08 in the assay with BAP1; -0.302 with EIF3F; -0.111 with EIF3H; -0.155 with FAM105A. In addition, the “log2 ratio” value was -0.686 with OTUB1, -0.753 in the assay with OTUD4 and -0.888 with OTUD5.

On to `Cc1ccc(N(CCC#N)C(=O)CCl)cc1C`, for which the “log2 ratio” value is -0.389 in the assay with ALG13; -0.353 with ATXN3; -0.735 in the assay with BAP1; -0.396 in the assay with EIF3F; 0.219 with EIF3H; -0.314 with FAM105A. Also, the “log2 ratio” value in the assay with OTUB1 was -0.139; with OTUD4, -1.93 (active); in the assay with OTUD5 it was -0.661.

In the case of `CCN(C(=O)CCl)C1CCS(=O)(=O)C1` (stereo not drawn), the “log2 ratio” value in the assay with ALG13 was -0.231; in the assay with ATXN3, -0.159; with BAP1, -0.0461; with EIF3F, -0.357; in the assay with EIF3H it was 0.227; with FAM105A it was 0.291. The “log2 ratio” value with OTUB1 was -0.59; with OTUD4, -0.679; with OTUD5 it was -0.272.
